From the supplement of paper PMC11732987, “Enantioselective OTUD7B fragment discovery through chemoproteomics screening and high-throughput optimisation” (Communications Chemistry, 2025)

Experiments:
Test in all cases: log2 ratio of Biotin-Ahx-Ub-VS probe labelling (fragment/DMSO); higher = less target engagement (more negative = stronger competition), active = hit call of the paper (q ≤ 0.05, log2 ratio ≤ -1)
Conditions in all cases: compound concentration: 200 uM; treatment time: 3 h
[1] = target: T1, OTUD6B (UniProt Q8N6M0)
T1 sequence (whole entry): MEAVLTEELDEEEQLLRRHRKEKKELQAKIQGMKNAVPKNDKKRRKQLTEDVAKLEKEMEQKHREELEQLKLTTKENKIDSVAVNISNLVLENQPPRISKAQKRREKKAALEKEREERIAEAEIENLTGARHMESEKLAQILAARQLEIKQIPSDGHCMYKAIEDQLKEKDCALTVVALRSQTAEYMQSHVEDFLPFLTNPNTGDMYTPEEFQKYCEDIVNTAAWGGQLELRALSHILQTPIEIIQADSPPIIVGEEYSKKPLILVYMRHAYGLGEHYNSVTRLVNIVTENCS
Procedure, shortened: (§1)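 Average log2 ratios of fragment over vehicle were obtained by unpaired t-test from global-median-normalised Spectronaut label-free quantities. Proteins with ≥2 unique peptides were included. HEK293T lysate (495 µg per sample) was treated in triplicate with fragment at 200 µM or vehicle for 3 h, then with Biotin-Ahx-Ub-VS at 0.5 µM final for 1 h, and labelled DUBs were NeutrAvidin-enriched and run by diaPASEF LC-MS/MS.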

[2] = target: T2, OTUD7B (UniProt Q6GQQ9)
T2 sequence (whole entry): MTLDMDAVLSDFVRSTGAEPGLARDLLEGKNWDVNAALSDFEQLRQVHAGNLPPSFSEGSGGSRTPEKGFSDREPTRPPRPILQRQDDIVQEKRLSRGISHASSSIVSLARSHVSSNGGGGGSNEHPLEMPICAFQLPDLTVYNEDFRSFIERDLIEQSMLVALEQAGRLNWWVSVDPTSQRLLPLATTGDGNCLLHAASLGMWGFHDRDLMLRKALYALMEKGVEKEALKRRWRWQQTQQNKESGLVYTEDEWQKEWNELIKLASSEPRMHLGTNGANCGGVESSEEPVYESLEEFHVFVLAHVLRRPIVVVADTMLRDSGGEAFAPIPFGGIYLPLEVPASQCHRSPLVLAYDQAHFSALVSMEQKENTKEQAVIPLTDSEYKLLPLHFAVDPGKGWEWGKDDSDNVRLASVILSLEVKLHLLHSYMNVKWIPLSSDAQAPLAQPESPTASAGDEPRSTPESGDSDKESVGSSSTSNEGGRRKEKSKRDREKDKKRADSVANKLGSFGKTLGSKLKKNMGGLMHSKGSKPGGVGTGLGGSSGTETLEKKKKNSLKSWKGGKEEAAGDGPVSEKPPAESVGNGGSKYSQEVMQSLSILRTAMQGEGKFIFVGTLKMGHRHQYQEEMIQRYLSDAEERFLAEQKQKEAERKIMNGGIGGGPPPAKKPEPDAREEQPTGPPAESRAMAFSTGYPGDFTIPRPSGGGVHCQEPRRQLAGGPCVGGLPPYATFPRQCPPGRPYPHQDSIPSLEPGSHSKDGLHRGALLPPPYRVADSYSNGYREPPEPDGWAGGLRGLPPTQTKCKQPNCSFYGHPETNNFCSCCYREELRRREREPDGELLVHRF
Procedure, shortened: as §1

[3] = target: PRPF8 (UniProt Q6P2Q9)
Procedure, shortened: as §1

[4] = target: T3, PSMD7 (UniProt P51665)
T3 sequence (whole entry): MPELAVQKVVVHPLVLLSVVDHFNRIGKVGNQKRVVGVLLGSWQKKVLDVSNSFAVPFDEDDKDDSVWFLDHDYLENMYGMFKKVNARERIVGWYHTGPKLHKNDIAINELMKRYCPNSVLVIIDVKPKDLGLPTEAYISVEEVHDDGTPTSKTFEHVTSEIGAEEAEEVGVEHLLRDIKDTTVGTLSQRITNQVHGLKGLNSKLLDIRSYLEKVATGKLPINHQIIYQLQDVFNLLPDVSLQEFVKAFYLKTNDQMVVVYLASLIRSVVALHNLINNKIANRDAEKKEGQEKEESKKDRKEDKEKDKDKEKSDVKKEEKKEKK
Procedure, shortened: as §1

[5] = target: UCHL1 (UniProt P09936)
Sequence of UCHL1 (P09936 whole entry, looked up): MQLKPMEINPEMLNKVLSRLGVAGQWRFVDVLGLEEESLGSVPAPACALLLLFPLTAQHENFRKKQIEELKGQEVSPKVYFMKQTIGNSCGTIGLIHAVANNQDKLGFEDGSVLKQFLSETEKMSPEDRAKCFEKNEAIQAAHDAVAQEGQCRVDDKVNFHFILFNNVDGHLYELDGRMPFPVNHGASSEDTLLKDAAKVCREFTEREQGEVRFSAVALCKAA
Procedure, shortened: as §1

[6] = target: T4, UCHL3 (UniProt P15374)
T4 sequence (whole entry): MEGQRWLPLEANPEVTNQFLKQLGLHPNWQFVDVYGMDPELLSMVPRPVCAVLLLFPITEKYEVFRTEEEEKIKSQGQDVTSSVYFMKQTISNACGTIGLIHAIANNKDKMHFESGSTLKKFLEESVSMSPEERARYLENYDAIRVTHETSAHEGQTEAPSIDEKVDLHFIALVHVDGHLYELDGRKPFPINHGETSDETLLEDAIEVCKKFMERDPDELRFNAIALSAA
Procedure, shortened: as §1

[7] = target: T5, UCHL5 (UniProt Q9Y5K5)
T5 sequence (whole entry): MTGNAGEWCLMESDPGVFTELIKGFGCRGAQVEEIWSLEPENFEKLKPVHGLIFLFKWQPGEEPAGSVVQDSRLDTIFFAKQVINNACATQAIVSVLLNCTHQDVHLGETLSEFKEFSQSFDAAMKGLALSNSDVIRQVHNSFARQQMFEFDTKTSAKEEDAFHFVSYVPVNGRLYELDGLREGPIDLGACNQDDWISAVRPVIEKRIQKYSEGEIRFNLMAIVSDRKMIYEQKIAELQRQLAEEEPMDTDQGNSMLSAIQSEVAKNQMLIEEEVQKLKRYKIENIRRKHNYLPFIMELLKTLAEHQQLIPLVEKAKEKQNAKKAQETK
Procedure, shortened: as §1

[8] = target: USP10 (UniProt Q14694)
Sequence of USP10 (Q14694 whole entry): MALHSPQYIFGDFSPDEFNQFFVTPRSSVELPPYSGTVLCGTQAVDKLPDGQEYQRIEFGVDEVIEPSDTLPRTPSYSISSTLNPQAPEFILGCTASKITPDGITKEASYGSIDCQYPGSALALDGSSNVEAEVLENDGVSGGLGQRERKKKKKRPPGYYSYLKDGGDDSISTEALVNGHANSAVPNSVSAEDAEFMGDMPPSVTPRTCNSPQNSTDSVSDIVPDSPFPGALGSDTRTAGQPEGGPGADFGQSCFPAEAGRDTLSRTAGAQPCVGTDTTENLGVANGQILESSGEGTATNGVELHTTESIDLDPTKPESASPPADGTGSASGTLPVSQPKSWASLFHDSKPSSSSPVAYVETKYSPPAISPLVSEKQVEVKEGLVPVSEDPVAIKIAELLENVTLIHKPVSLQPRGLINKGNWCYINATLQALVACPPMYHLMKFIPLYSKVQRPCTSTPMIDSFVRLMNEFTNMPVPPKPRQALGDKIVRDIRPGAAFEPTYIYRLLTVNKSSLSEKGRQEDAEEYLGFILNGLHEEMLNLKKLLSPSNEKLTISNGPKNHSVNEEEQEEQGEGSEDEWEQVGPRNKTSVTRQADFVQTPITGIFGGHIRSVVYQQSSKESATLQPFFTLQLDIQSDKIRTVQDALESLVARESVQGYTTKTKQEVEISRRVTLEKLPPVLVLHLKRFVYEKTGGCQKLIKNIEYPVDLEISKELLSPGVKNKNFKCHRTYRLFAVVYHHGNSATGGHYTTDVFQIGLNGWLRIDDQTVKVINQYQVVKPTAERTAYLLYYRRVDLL
Procedure, shortened: as §1

[9] = target: T6, USP15 (UniProt Q9Y4E8)
T6 sequence (whole entry): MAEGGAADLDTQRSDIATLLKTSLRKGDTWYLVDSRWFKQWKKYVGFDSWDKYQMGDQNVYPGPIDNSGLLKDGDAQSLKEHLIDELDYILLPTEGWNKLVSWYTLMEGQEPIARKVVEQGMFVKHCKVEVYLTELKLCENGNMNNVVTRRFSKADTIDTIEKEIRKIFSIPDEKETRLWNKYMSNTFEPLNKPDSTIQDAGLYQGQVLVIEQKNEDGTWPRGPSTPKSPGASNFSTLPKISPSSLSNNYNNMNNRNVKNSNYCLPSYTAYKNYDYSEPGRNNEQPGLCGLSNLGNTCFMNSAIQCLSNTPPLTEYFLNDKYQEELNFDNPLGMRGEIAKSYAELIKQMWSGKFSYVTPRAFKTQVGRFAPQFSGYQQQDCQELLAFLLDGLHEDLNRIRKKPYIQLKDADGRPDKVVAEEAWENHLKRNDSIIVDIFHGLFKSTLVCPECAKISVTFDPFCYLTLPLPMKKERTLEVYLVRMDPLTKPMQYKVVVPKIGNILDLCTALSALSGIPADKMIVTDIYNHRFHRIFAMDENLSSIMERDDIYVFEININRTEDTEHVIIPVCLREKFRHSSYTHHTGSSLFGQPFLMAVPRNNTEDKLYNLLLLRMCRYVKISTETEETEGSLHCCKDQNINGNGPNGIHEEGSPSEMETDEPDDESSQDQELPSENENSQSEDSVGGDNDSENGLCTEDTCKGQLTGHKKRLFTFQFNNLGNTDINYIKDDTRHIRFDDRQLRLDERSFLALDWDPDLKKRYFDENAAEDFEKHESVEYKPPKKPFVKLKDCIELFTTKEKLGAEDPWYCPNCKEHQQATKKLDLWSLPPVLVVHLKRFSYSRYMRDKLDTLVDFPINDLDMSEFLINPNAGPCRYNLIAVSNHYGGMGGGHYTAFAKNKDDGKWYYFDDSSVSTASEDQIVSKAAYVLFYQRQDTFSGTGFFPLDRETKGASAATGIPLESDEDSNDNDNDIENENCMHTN
Procedure, shortened: as §1

[10] = target: USP16 (UniProt Q9Y5T5)
Sequence of USP16 (Q9Y5T5 whole entry, looked up): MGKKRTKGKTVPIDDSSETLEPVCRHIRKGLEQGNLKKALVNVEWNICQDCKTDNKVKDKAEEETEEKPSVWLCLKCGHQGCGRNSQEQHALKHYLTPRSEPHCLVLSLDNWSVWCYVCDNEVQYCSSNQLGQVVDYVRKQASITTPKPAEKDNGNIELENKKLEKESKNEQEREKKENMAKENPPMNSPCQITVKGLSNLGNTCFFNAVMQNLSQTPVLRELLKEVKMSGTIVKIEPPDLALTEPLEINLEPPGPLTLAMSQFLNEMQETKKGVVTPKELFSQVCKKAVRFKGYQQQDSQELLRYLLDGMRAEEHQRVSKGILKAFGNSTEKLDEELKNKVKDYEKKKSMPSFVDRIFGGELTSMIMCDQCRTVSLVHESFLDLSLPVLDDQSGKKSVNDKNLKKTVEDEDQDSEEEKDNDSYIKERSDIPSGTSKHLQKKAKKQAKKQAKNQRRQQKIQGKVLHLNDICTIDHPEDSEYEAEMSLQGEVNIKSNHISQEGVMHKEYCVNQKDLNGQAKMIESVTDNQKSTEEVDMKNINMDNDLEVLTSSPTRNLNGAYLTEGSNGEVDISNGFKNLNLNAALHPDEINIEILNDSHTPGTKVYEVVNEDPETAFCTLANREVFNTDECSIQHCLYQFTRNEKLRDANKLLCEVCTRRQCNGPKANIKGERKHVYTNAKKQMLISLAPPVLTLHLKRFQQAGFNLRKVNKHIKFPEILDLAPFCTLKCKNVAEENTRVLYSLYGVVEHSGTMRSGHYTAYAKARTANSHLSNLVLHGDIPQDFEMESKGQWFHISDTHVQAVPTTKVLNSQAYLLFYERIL
Procedure, shortened: as §1

Measured: log2 ratio of Biotin-Ahx-Ub-VS probe labelling

CN1c2ccccc2C(NC(=O)CCl)CS1(=O)=O (stereo not given)
active: [2] -2.41 | [5] -1.69
inactive: [1] -0.0927 | [3] 0.0667 | [4] -0.189 | [6] 0.316 | [7] -0.387 | [8] 0.128 | [9] -0.212 | [10] -0.411
